The values below come from PubChem BioAssay AID463173 (ICCB-Longwood Screening Facility, Harvard Medical School, 2010).

The whole screen tested about 52,000 compounds, of which about 4,300 (8.3%) were called active. Cut-off read from the data, not from the text of the source: active = survival mostly below about 52% (no sharp cut-off); inactive = mostly above about 56%. For the sample, actives were picked, then their nearest neighbours and some compounds at random.

In the assay the test system is DeltatarO mutant. In words: growth inhibition of S. aureus wild type versus tarO mutant, primary screen, teichoic acid synthesis inhibitors, RN4220, OD600 (AID 463173). Conditions: OD600, 18 h, stronger effect = lower value, screened at 18.75 µg/mL (by protocol).
With `COc1ccc(-c2nc(CSCC(=O)N3CCN(c4ccc(OC)cc4)CC3)c(C)o2)cc1`, the survival is 77% (inactive). The value for `Cc1ccc(NC(=O)CSc2nc3ccccc3c3nc(CCn4cncc4C)nn23)c(C)c1` was 75% (inactive); that for `O=S(=O)(Nc1cccc(C(F)(F)F)c1)c1ccc(NS(=O)(=O)c2ccc3c(c2)OCCO3)cc1` was 6% (active). As for `CCOc1ccccc1CNC(=O)c1nc(-c2ccc(Cl)cc2)n2c1CCCCC2`, the figure is 67% (inactive). As for `CCN1CCN(c2cc(C)c3cc(NC(=O)c4cc(Cl)ccc4OC)ccc3n2)CC1`, the figure is 8% (active). Regarding `CCOC(=O)/C(C#N)=C/C1=C(N)CC(C)(C)OC1`, the survival was 95% (inactive). As for `COc1ccc(N2CCN(C(CNC(=O)C(=O)NCc3cccnc3)c3cccnc3)CC2)cc1` (configuration not stated), the figure is 102% (inactive); as for `Cc1cccc(-c2nc(Cn3c(=O)cc(-c4ccccc4)c4c(C)nn(C)c43)c(C)o2)c1`, -5% (active).

On to `CCn1c(=O)c(C(=O)Nc2ccc(C(C)=O)cc2)nc2ccccc21`, for which the survival was 81% (inactive). As for `COc1cccc(OCCCn2c(-c3ccc(Cl)cc3)nc3ccccc3c2=O)c1`, the figure is 61% (inactive). For the compound `COc1ccc(NC(=O)CSc2nc3cc(OC)c(OC)cc3c3nc(-c4ccccc4)nn23)cc1Cl`, the survival is 123% (inactive). As for `COc1cc(C)ccc1OCCCn1c(-c2ccc(Cl)cc2)nc2ccccc2c1=O`, the figure is 62% (inactive). In the case of `CCOC(=O)c1cc(C)n(CC2CCC(C(=O)Nc3ccc(C)c(F)c3)CC2)c1C` (configuration not stated), the survival is 64% (inactive). As for `COc1cc(Cl)c(NC(=O)c2cc(CN3CCCC3)on2)c(OC)c1`, the figure is 94% (inactive). Turning to `Cc1ccc(S(=O)(=O)N2CCc3cc(C(=O)Nc4c(F)cccc4F)ccc32)cc1`, the survival was 64% (inactive). As for `Cc1cccc(CNC(=O)CN2C(=O)CCn3nc(-c4cn(C)c5ccccc45)cc32)c1`, the figure is 119% (inactive); as for `CCNC(=O)c1cnc2c(-c3ccccc3)c(C)nn2c1C`, 8% (active).

For `Cc1ccc(Cl)cc1N1CCN(C(=O)c2ccc3c(c2)N(Cc2ccc(F)cc2)CCS3)CC1`, the survival was 73% (inactive).

Take `CCOC(=O)c1c(C)oc2ncnc(Nc3ccc(OCC)cc3)c12`: the survival was 89% (inactive). The value for `O=C(Cn1c(=O)n(CCCS(=O)(=O)C2CCCCC2)c(=O)c2ccccc21)Nc1ccccc1C(F)(F)F` was 91% (inactive); that for `Cc1ccc(NC(=O)c2ccc3nc(Cc4ccccc4)oc3c2)cc1F` was 25% (active); that for `O=C(Cn1c(SCCOc2ccc(Cl)cc2)nc2ccccc21)N1CCCCC1` was 50% (inactive).

In the case of `Oc1ccc(NCc2ccccc2OCc2ccccc2Cl)cc1`, the survival was 52% (active).

Regarding `CCc1ccc(CNC(=O)CCCn2ccc3cc(S(=O)(=O)N4CCCC4)ccc32)cc1`, the survival is 91% (inactive). As for `O=C(CCCn1c(=O)c2sccc2n(Cc2cccc(Cl)c2)c1=O)NCc1ccc2c(c1)OCO2`, the figure is 64% (inactive); as for `CC(=O)Nc1c(C(=O)O)oc2ccc(Cl)cc12`, 58% (active); as for `COc1ccc(C2C=C(c3ccccc3)Nc3nc(NC(=O)/C=C/c4ccc(Cl)cc4)nn32)cc1` (configuration not stated), 53% (inactive). As for `Cc1cc(C)cc(NC(=O)c2cccc(C(=O)Nc3cc(C)cc(C)c3)c2)c1`, the figure is 129% (inactive); as for `Cc1ccc(CSc2oc(-c3cccs3)nc2S(=O)(=O)c2ccc(C)cc2)cc1`, 135% (inactive). The value for `CCOc1ccccc1C(=O)N1CCC(c2nc3ccccc3o2)CC1` was 80% (inactive); that for `CC(=O)OC1COC(N2CCc3ccccc32)C(OC(C)=O)C1OC(C)=O` (configuration not stated) was 97% (inactive); that for `Cc1ccc(O)c(-c2ccnc3cc(-c4ccc(Cl)cc4)nn23)c1` was 86% (inactive).

On to `CC(C)(C)CC(=O)NCC(c1ccc2c(c1)OCO2)N1CCOCC1` (configuration not stated), for which the survival was 80% (inactive).

Turning to `COc1ccccc1C(=O)NCCn1cc(SCC(=O)Nc2ccccc2F)c2ccccc21`, the survival was 55% (inactive). `CCOC(=O)c1cccc(NC(=O)CCS(=O)(=O)c2ccc3c(c2)CC(=O)N3C)c1`: the survival was 102% (inactive). As for `CCc1cc(=O)[nH]c(SCc2nc(-c3ccccc3)no2)n1`, the figure is 95% (inactive); as for `CCN(Cc1ccccc1)C(=O)CN1C(=O)COc2ccc(S(=O)(=O)N3CCCCCC3)cc21`, 95% (inactive). As for `Clc1cccc(-n2ncc3c(NCCC4=CCCCC4)ncnc32)c1`, the figure is 37% (active); as for `COc1ccc(NC(=O)CN(C)S(=O)(=O)c2ccc3nc(C)sc3c2)cc1Cl`, 82% (inactive). As for `O=C(NC1CCCC1)c1ccc2c(=O)n(Cc3ccccc3)c(SCc3ccccc3)nc2c1`, the figure is 92% (inactive). With `Cc1ccc2nc(-c3cccnc3)c(Nc3ccc(C(C)C)cc3)n2c1`, the survival was 94% (inactive). On to `CCOC(=O)c1ccccc1NC(=O)CCOc1ccccc1`, for which the survival is 22% (active). Regarding `Cc1ccc(CCNc2nc3c(S(=O)(=O)c4ccccc4)nnn3c3ccsc23)cc1`, the survival was 62% (active). Consider `COc1ccccc1CCNC(=O)C1CCN(c2nc3ccccc3nc2C(F)(F)F)CC1`, for which the survival is 117% (inactive). The value for `O=C(NCCc1nc2ccccc2n1CCCOc1ccc(Cl)cc1)C1CCCCC1` was 24% (active). In the case of `COc1ccc(C2=C(C)C(=O)N(Cc3ccc(C(=O)NC(C)c4ccccc4)cc3)S2(=O)=O)cc1` (configuration not stated), the survival was 91% (inactive). As for `Cc1cc(C)cc(NC(=O)C2CCN(S(=O)(=O)c3cccc(-c4noc(C)n4)c3)CC2)c1`, the figure is -5% (active); as for `CCOc1cc(C2C(C(=O)OC)=C(C)NC3=C2C(=O)c2ccccc23)ccc1O` (configuration not stated), 31% (active). For `COc1ccc(Cn2c(CO)cnc2SCc2ccc(F)cc2)cc1`, the survival was 17% (active). For the compound `COc1ccc(CCN(Cc2cc3cc(C)ccc3n3nnnc23)C(=O)N(C)C)cc1OC`, the survival is 86% (inactive). As for `CCCNC(=O)c1c2c(nc3ccccc13)C(=O)N(C1CCCCC1)C2`, the figure is 75% (inactive); as for `Cc1ccc(C)c(N2CCN(c3nc4ccccc4n4nnnc34)CC2)c1`, 92% (inactive); as for `Cc1cc(C)c(S(=O)(=O)NCC(c2ccco2)S(=O)(=O)c2ccccc2)c(C)c1` (configuration not stated), 99% (inactive). The value for `Cc1ccc(Nc2ncc(C(=O)N3CCN(c4ccc(F)cc4)CC3)c3ccccc23)cc1Cl` was 76% (inactive). The value for `Cc1cccc(-c2nc(C)c(CCNC(=O)C(=O)Nc3ccc(C)c(C)c3)s2)c1` was 88% (inactive); that for `CCOC(=O)c1c(NC(=O)COc2cccc(C(F)(F)F)c2)sc2c1CCC(C)C2` (configuration not stated) was 68% (inactive).

Take `Cc1cccc(-c2noc(CN(C(=O)COc3ccc(C(C)C)cc3)C(C)C)n2)c1`: the survival is 11% (active).
